What follows are sequences tested against USP44 (assay: pooled miR-30 sensor sort-seq; sequence = guide strand). Details: shRNA.
With TTTGATATACTACTGTATCTGT the sensor-assay potency score (higher = more potent) was 0.327.
For TTGCACAAGTTCATCATCCGAG, the sensor-assay potency score (higher = more potent) was 0.487.
Sequence TTGATCTTCACTTTGAAGCAGA has a sensor-assay potency score (higher = more potent) of -0.107.
Work on TACAACATTCAGAACTTGTTTG yielded a sensor-assay potency score (higher = more potent) of -0.39.
Sequence TATAAAACAAGATATAAGCTTG has a sensor-assay potency score (higher = more potent) of -0.0233.
Work on TTGCAGTGTACCCAGAACCCTC yielded a sensor-assay potency score (higher = more potent) of -1.01.
For TTGATTTGTTGTCACATGCAAG, the sensor-assay potency score (higher = more potent) was -1.1.
TACGCTTTGAGTTACACTGGTC gave a sensor-assay potency score (higher = more potent) of 0.148.
TATCATTCAGAACATAATCATC gave a sensor-assay potency score (higher = more potent) of -1.41.
TAACTTGATACTCCAATTCCTG showed a sensor-assay potency score (higher = more potent) of -1.33.
For TTGCAGTCCACACAGTGCCATT, the sensor-assay potency score (higher = more potent) was -1.55.
In the case of TATCTTTTGCTGGTGATGCTGG, the sensor-assay potency score (higher = more potent) is reported as -0.299.

Source: the OligoGym collection
Further: reference of the scale not given here.
